APOBEC3A inh = inhibitors of human APOBEC3A DNA deaminase. 330,000 tested, 0.41% active. P31941. recombinant A3A, FAM/TAMRA ssDNA deamination fluorescence. inhibition, % at 20 µM;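 active = at least 40% inhibition at 20 µM here, with at most 30% in a related deaminase screen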;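 also: plate controls were A3A with DMSO for no effect and wells lacking A3A enzyme for full effect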
Target sequence (P31941 whole entry, looked up): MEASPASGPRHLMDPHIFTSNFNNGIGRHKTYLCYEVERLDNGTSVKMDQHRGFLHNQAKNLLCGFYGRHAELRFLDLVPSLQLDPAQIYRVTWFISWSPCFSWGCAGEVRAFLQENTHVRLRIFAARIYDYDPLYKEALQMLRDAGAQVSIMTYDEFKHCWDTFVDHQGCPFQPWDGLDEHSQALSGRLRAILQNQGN
APOBEC3G inh = blocks human APOBEC3G single-stranded DNA deamination; recombinant A3G, ssDNA deamination FAM/TAMRA fluorescence; inhibition, % at 20 µM; 330,000 tested, 0.28% active;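 active = inhibition of at least 40% at 20 µM, with no more than 30% in the related APOBEC3A deaminase screen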;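 also: plate controls were DMSO wells with A3G for no effect and wells lacking A3G enzyme for full effect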
Target sequence (Q9HC16 whole entry, looked up): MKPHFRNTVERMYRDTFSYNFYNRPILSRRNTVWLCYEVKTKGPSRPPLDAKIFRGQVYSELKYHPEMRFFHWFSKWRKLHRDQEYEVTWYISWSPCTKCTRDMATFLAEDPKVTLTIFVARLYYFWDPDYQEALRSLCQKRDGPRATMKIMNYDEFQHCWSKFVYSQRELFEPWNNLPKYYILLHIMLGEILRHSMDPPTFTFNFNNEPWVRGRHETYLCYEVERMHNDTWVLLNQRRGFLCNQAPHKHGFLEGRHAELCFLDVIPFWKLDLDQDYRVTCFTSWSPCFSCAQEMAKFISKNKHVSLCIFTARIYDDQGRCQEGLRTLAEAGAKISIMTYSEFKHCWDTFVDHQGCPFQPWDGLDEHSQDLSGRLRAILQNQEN
aDG glyco act = increases alpha dystroglycan glycosylation. 360,000 tested, 0.22% active. activation, % at 10 µM. Pro5-aDG cells, alpha-DG glycosylation AlphaScreen (IIH6); 0% Pro5, 100% B10-LARGE cell signal;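 active = activation of at least 8% versus controls, or a plate z-score of at least 8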;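 also: Pro5 are CHO cells carrying HIG-tagged alpha-DG that lacks glycosylation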
ALR H2O2 inh = inhibitors of human sulfhydryl oxidase ALR | P55789 | purified ALR, DTT oxidation, H2O2 HRP-luminol luminescence | inhibition, % (no concentration beside the values) | 290,000 tested, 3.8% active | AID 485317;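 active = mean replicate inhibition above about 79%, with every replicate also reaching it, limit read from the data; inconclusive = only one of the two criteria met; inactive = mean below limit and not every replicate reaching it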
rCAG RNA binder = molecules binding r(CAG) RNA repeats; r(CAG) RNA repeat, TO-PRO-1 dye displacement fluorescence; inhibition, % at 3 µM; 370,000 tested, 1.3% active; AID 651821;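 active = inhibition above the plate cutoff, the mean of all test compounds on that plate plus 3 SD, cut at about 35% in these data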;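 also: 0% = DMSO alone and 100% = 100 µM mitoxantrone as full dye displacement; higher means more dye released from RNA so lower well fluorescence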
PHOSPHO1 inh = PHOSPHO1 (human) inhibition. Q8TCT1. recombinant PHOSPHO1, absorbance phosphatase assay. inhibition, % at 13.3 µM. 290,000 tested, 1.1% active. AID 1565; in the data active = inhibition above about 60%
aDG conf = confirmation of alpha dystroglycan glycosylation activators. shares compounds with aDG glyco act. Pro5-aDG cells, alpha-DG glycosylation, IIH6 AlphaLISA; scaled to LARGE-overexpressing B10 cells as 100%. activation, % at 10 µM (by protocol). 600 tested, 17% active. AID 651671;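 active = activation of at least 7% in one or more replicates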;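 also: cells exposed to compound for two days before detection; 0% = DMSO-treated Pro5 cells and 100% = DMSO-treated B10-LARGE cells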
* marks the source's active call; other numbers are inactive results; ! = not active in a repeat. Most compounds without a hit are left out; they make up all but 5.4% or so of the library.

For COC(=O)[C@]12C[C@H](CC(=O)NCc3ccc(C)o3)C(=O)N(Cc3ccccc3)C1=C[C@H](COCc1ccccc1)O[C@@H]2C the results were rCAG RNA binder 9.
`COc1cccc(N2CCN(C(=O)COc3cc(=O)n(C)c4ccccc34)CC2)c1` gave rCAG RNA binder -2.
For COc1cc2c(cc1NC(=O)CSc1nnc(-c3cccc(Cl)c3)n1-c1ccccc1)oc1ccccc12 the results were rCAG RNA binder 8.
CN(C)c1nc(-c2cn(CCC#N)c3ccccc23)cs1 was read as APOBEC3A inh -4, APOBEC3G inh -16, aDG glyco act 5.1*, ALR H2O2 inh 11, rCAG RNA binder 13, PHOSPHO1 inh 43 and aDG conf 2.
`Clc1ccc(Sc2ccc(/C=N/n3cnnc3)o2)cc1` gave APOBEC3A inh -2, APOBEC3G inh -6, aDG glyco act 1, ALR H2O2 inh 2, rCAG RNA binder -4 and PHOSPHO1 inh 31.
`CCOC(=O)CNC(=O)CSc1nnc(SCC(=O)NCC(=O)OCC)s1` gave APOBEC3A inh -3, APOBEC3G inh -9, aDG glyco act 0, rCAG RNA binder -2 and PHOSPHO1 inh 35.
For COC(=O)CN1CCN(C(=O)c2nocc2C)CC1 the results were rCAG RNA binder 1.
For COc1cc(-c2nnc(COc3ccc(Cl)cc3C)o2)cc(OC)c1OC the results were APOBEC3A inh 0, APOBEC3G inh 18, aDG glyco act 6.8*, ALR H2O2 inh 1, rCAG RNA binder -3, PHOSPHO1 inh -7 and aDG conf 1.
For Cc1cc(Br)ccc1OCCCCNC(C)(C)C the results were APOBEC3A inh -3, APOBEC3G inh -4, aDG glyco act 4.3*, ALR H2O2 inh -2, rCAG RNA binder 3, PHOSPHO1 inh -3 and aDG conf 7.2*.
`COc1ccc(CNCCC(c2ccccc2)c2ccc3c(c2)OCO3)cc1` (configuration not stated) gave APOBEC3A inh 1, APOBEC3G inh -5, aDG glyco act 3.9*, ALR H2O2 inh -14, rCAG RNA binder 16, PHOSPHO1 inh 46 and aDG conf 1.
COc1ccc(Cl)cc1C(=O)NNC(=O)c1cccc([N+](=O)[O-])c1 was read as APOBEC3A inh 6, APOBEC3G inh 0, aDG glyco act 3.3*, ALR H2O2 inh -1, rCAG RNA binder -4, PHOSPHO1 inh 26 and aDG conf 0.
COc1ccc(-n2c(SCC(=O)Nc3ccc4c(c3)OCCO4)nnc2-c2ccccc2)cc1 was read as rCAG RNA binder 9.
CCc1ccc(NC(=S)NC2CC3CCCC(C2)N3Cc2cccs2)cc1 (configuration not stated) was read as APOBEC3A inh -2, APOBEC3G inh -2, aDG glyco act 4.0*, ALR H2O2 inh 5, rCAG RNA binder 3, PHOSPHO1 inh 7 and aDG conf 2.
For Cc1cc(C)c(S(=O)(=O)O)c(C)n1 the results were APOBEC3A inh -2, APOBEC3G inh -5, aDG glyco act 6.9*, ALR H2O2 inh -8, rCAG RNA binder 0, PHOSPHO1 inh 1 and aDG conf 0.
Screening C=CCN1C(=O)[C@@H](CC(=O)NCc2cccc(C(F)(F)F)c2)[C@]2(C(=O)OCC)CCCCC/C=C/12 returned rCAG RNA binder 0.
`COC(=O)c1sc(S(=O)(=O)Nc2ccc(C)cc2)c(C(=O)OC)c1C` gave APOBEC3A inh 2, APOBEC3G inh 4, aDG glyco act 0, ALR H2O2 inh 4, rCAG RNA binder 14 and PHOSPHO1 inh 3.
CCCn1c(=N)n(CC(=O)c2ccc(Cl)cc2)c2ccccc21 was read as APOBEC3A inh -5, APOBEC3G inh -10, aDG glyco act 3.8*, ALR H2O2 inh 0, rCAG RNA binder 10, PHOSPHO1 inh 35 and aDG conf 6.0*.
`CCOC(=O)C(CSCC(=O)c1ccc(Cl)cc1)NC(=O)OC(C)(C)C` (configuration not stated) gave APOBEC3A inh -3, APOBEC3G inh -10, aDG glyco act 0, rCAG RNA binder -10 and PHOSPHO1 inh 8.
Screening COc1ccc(OC)c(C(=O)N(C[C@H]2CC[C@@H]([C@@H]3CC[C@H](CO)O3)O2)C(C(=O)NC(C)(C)C)c2ccc(-c3ccccc3)cc2)c1 (some centres not stated) returned APOBEC3A inh 0, APOBEC3G inh 2, aDG glyco act 5.8*, rCAG RNA binder 4 and aDG conf 1.
For CC1(C)CC2(C)OCCN2C(=S)N1 (configuration not stated) the results were APOBEC3A inh 4, APOBEC3G inh 0, aDG glyco act 3.3*!, ALR H2O2 inh -2, rCAG RNA binder 0, PHOSPHO1 inh 32 and aDG conf 0.
Screening Cc1ccc(F)cc1CNC(=O)c1cc(COc2ccc3ncccc3c2)on1 returned APOBEC3A inh 4, APOBEC3G inh 15, aDG glyco act 8.7*, ALR H2O2 inh -6, rCAG RNA binder -3, PHOSPHO1 inh 46 and aDG conf 3.
COc1ccc(/C=C/c2c([N+](=O)[O-])c(=O)n(C)c(=O)n2C)cc1OC was read as APOBEC3A inh -4, APOBEC3G inh -6, aDG glyco act 0, ALR H2O2 inh -14, rCAG RNA binder 0 and PHOSPHO1 inh 9.
Screening CCN(CCCNC(=O)C1CCN(S(=O)(=O)c2cccc3nonc23)CC1)Cc1ccccc1 returned APOBEC3A inh 2, APOBEC3G inh -5, aDG glyco act 8.3*, ALR H2O2 inh 3, rCAG RNA binder -8, PHOSPHO1 inh 14 and aDG conf 0.
`O=C(Nc1ccc(F)cc1)OCc1cn(Cc2ccccc2F)nn1` gave rCAG RNA binder 1.
Screening C/C(C=NNC(=O)CSc1nnc(-c2ccc(Cl)cc2)n1-c1ccccc1)=C\c1ccccc1 returned rCAG RNA binder 9.
`CCCCCCNC(=O)C1CSCCS(=O)(=O)N1Cc1ccc(F)cc1` (configuration not stated) gave rCAG RNA binder -3.
For C/C(=N\Nc1nc(C)cc(-c2ccccc2)n1)c1ccc(C)o1 the results were APOBEC3A inh -1, APOBEC3G inh -7, aDG glyco act 4.6*, ALR H2O2 inh 5, rCAG RNA binder -3, PHOSPHO1 inh -99 and aDG conf 2.
Screening CCC1CCCN1Cn1cnc2c([nH]c3ccccc32)c1=O (configuration not stated) returned APOBEC3A inh -1, APOBEC3G inh -5, aDG glyco act 0, ALR H2O2 inh 1, rCAG RNA binder 0 and PHOSPHO1 inh 30.

High-throughput results from PubChem.
